Measured values reported in PubChem BioAssay (NCATS).
Several values for one entry are separate records, joined by “and”; a condition that tells them apart may be missing. Equal entries are not always repeated. Records with an inconclusive call do not appear. Where a call stands in place of a potency, no number is given. Where a structure was tested more than once in an assay, its records may differ in their call. Activity calls are given as the source filed them. Unless noted, calls come from the whole dose curve.

Experiments:
[1] = Cell Proliferation Assay against the TMD8 Cell Line (Caspase readout at 8 hrs) (AID 651713; active = well fitted activation curve with a large enough effect)
In short: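 Seed log-phase TMD8 cells, add compound by pin tool, incubate 8 h at 37C under 5% CO2, equilibrate to room temperature, add Caspase-Glo, wait 15 min, read luminescence; percent activity uses DMSO and 9.2 uM bortezomib controls.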

[2] = qHTS assay for small molecule agonists of the antioxidant response element (ARE) signaling pathway (AID 651741; active = well fitted activation curve with a large enough effect in the signal ratio; the % refers to the signal ratio; note: potency is the fitted concentration of half-maximal effect)
In short: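 CellSensor ARE-bla HepG2 cells (2,000/well) carrying ARE-driven beta-lactamase, exposed 16 h at 37 C. LiveBLAzer B/G FRET substrate added for 2 h at room temperature; fluorescence intensity read.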

[3] = qHTS assay for small molecule activators of the p53 signaling pathway (AID 651743; active = well fitted activation curve with a large enough effect in the signal ratio, not every such curve was filed as active; the % refers to the signal ratio; note: series mostly up to about 92 µM); conditions: HCT-116 p53RE-bla, beta-lactamase FRET ratio, 16 h; stronger effect = higher value
In short: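 p53RE-bla HCT-116 cells carrying a beta-lactamase reporter under p53 response elements were exposed to compounds for 16 hours at 37 C. Reporter activity read as fluorescence after 2 hours at room temperature with LiveBLAzer B/G FRET substrate.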

[4] = qHTS assay for small molecule activators of the nuclear factor-kappa B (NF-kB) signaling pathway (AID 651749; active = well fitted activation curve with a large enough effect in the signal ratio; the % refers to the signal ratio; note: series mostly up to about 77 µM); conditions: NF-kB-bla ME-180 cells, beta-lactamase FRET ratio, 16 h; stronger effect = higher value
In short: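 NF-kB-bla ME-180 cells carrying a beta-lactamase reporter under an NF-kB response element, 2,000 cells/well, exposed to compound for 16 hr at 37C; FRET-based beta-lactamase fluorescence read-out of pathway activation.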

[5] = qHTS assay for small molecule disruptors of the mitochondrial membrane potential - 1 hr assay (AID 651754); note: nearly all actives have a fitted effect of over 35% in size
In short: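 HepG2, 2,000 cells/well, overnight attachment; cpd or DMSO 1 hr, 37C/5% CO2; Mito-MPS dye 30 min, 37C; fluorescence monomer (490/535) and aggregate (540/590).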

[6] = qHTS assay for small molecule disruptors of the mitochondrial membrane potential - 5 hr assay (AID 651755); note: nearly all actives have a fitted effect of over 40% in size
In short: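 HepG2 cells (2,000/well), attached overnight, exposed to compound 5 hr at 37C, then Mito-MPS dye 30 min. Fluorescence read for monomers (490/535 nm) and aggregates (540/590 nm).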

[7] = molecular target: Tumor necrosis factor (Homo sapiens) (UniProt P01375); assay: qHTS assay to identify small molecules that stimulate Tumor Necrosis Factor-alpha (TNF-alpha) secretion (AID 651757; active = well fitted curve in the direction sought with a large enough effect in the signal ratio; the % refers to the signal ratio)
In short: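 Read-out is HTRF, a TR-FRET sandwich of cryptate- and XL665-labeled anti-TNF-alpha antibodies detecting cytokine secreted by THP-1 cells. Cells had been incubated with test compounds at 37 C for 17 hrs beforehand.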

Sequence of Tumor necrosis factor (Homo sapiens) (P01375 whole entry, looked up): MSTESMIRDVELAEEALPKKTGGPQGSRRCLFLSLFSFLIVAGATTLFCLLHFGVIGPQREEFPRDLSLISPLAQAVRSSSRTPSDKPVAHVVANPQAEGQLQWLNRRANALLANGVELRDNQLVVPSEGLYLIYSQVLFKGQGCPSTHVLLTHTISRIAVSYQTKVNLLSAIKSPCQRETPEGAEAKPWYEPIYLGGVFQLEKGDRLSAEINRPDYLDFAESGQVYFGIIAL

SMILES: Cc1cc2c(cc1C1(c3ccc(C(=O)O)cn3)CC1)C(C)(C)CCC2(C)C
- Potency [1]: inactive

SMILES: C[C@@H]1C[C@H]2[C@@H]3CCC4=CC(=O)C=C[C@]4(C)[C@@]3(F)[C@@H](O)C[C@]2(C)[C@@]1(O)C(=O)CO
- Potency [2]: 42.2 µM (active) and inactive
- activation [3]: -3.68% (inactive) and -5.63% (inactive)
- activation [4]: -2.02% (inactive) and -1.92% (inactive)
- outcome [5]: inactive
- outcome [6]: inactive
- outcome [7]: inactive
